Results from PubChem BioAssay (Tox21).
Where “and” joins values, the source holds several entries; their conditions need not be identical. Identical values can stand only once. Results filed as inconclusive are left out. A number with no mark means an inactive call. Calls of active or inactive are those of the source. Calls follow the shape of the dose curve; as a rule, active = well fitted cell-killing curve with a large enough effect in the repeat runs; inconclusive = weak or mixed curves, or effect the other way; inactive = flat fitted curve, though single readings scatter.

Test: qHTS RealTime-Glo MT Cell Viability Assay in HEK293 cells - 40 hour (AID 1224874); also: nearly all actives have a fitted effect of over 50% in size
Conditions: RealTime-Glo luminescence; max response: hits give low values
Source text: U.S. Tox21 Program National Center for Advancing Translational Sciences [NCATS] NIH Chemical Genomics Center [NCGC] U.S. Environmental Protection Agency [EPA] National Institutes of Environmental Health Sciences [NIEHS] National Toxicology Program [NTP] U.S. Food and Drug Administration [FDA] Tox21 Assay Overview: Measure of cell viability is critical in the cell-base assay. Analysis of cell viability is necessary for the characterization of cell responses to cytotoxic drugs and environmental stress. A RealTime-Glo MT Cell Viability Assay to monitor cell viability in real time of continues cell culture during 40 hours of compound treatment was used to screen Tox21 10K library compounds in Hek293 cells. The RealTime-Glo MT Cell Viability Assay is a nonlytic, homogeneous, bioluminescent method to measure cell viability in real time using a simple, plate-based method. The assay involves adding NanoLuc luciferase and a cell-permeant prosubstrate to cells in culture. Viable cells reduce the proprietary prosubstrate to generate a substrate for NanoLuc luciferase. This substrate diffuses from cells into the surrounding culture medium, where it is rapidly used by the NanoLuc Enzyme to produce a luminescent signal. The signal correlates with the number of viable cells, making the assay well suited for cytotoxicity studies.
Tox21 Assay Protocol Summary: The mixture of Hek293 cell suspension and reagents were dispensed at 600cells/6 ul/well in 1536-well tissue culture treated black solid bottom plates using a Multidrop dispenser. After the assay plates were incubated at a 37 C/5% CO2 incubator for 5 hours, 23 nL of compounds dissolved in DMSO, positive and negative controls was transferred to the assay plate by a pintool work station. The plates were incubated at 37 C for 40 hours. The luminescence intensity were measured at 0h, 8h, 16h, 24h, 32h and 40h time points using ViewLux plate reader during compound treatment.
% is scaled to controls: 0 for no effect and ±100 for the full control effect; potency is read from the fitted curve at half-maximal effect.

Row | Compound | Potency | max response [%]
1 | CCOP(=S)(NC(C)C)Oc1ccccc1C(=O)OC(C)C (stereo not given) | 43.6 µM (active) | –
2 | CCOP(=O)(Sc1ccccc1)Sc1ccccc1 | – | -12.3
3 | COC(=O)/C=C(\C)OP(=O)(OC)OC | – | -4
4 | COC(=O)N(OC)c1ccccc1COc1ccn(-c2ccc(Cl)cc2)n1 | 13.8 µM (active) | –
5 | CC(C)C(Br)C(=O)NC(N)=O (stereo not given) | – | 7.13
6 | CC(Cc1ccc2c(c1)OCO2)NO (stereo not given) | – | 0.458
7 | CNC(=O)/C=C(\C)OP(=O)(OC)OC | – | 6.16
8 | C#CCO | – | 3.5
9 | CCC(C)Nc1c([N+](=O)[O-])cc(C(C)(C)C)cc1[N+](=O)[O-] (stereo not given) | – | -8.53
10 | O=C(N[C@H]1N=C(c2ccccc2F)c2cccc3c2N(CC3)C1=O)c1cc2ccccc2[nH]1 | – | -4.67
11 | CSC(=O)c1c(C(F)F)nc(C(F)(F)F)c(C(=O)SC)c1CC(C)C | – | -19
12 | CC[N+]1(CC)CCC(OC(=O)C(O)(c2ccccc2)c2ccccc2)C1 (stereo not given) | – | 2.71
13 | CNC(=O)O/N=C(\C)C(C)S(C)(=O)=O (stereo not given) | – | 1.59
14 | CC(=O)[O-].CC(=O)[O-].[Co+2] | – | 8.26
15 | CC(C)Br | – | -13.8
16 | CC1=C2C[C@H]3[C@@H](CC=C4C[C@@H](O)CC[C@@]43C)[C@@H]2CC[C@]12O[C@@H]1C[C@H](C)CN[C@H]1[C@H]2C | 16.9 µM (active) | –
17 | C=CC(=C)C | – | 8.63
18 | CC(=O)[O-].CC(=O)[O-].CC(=O)[O-].[Sb+3] | – | 11.6
19 | FC(F)C(F)(F)OCC(Cn1cncn1)c1ccc(Cl)cc1Cl (stereo not given) | 21.7 µM (active) | –
20 | CCCCC/C=C\C/C=C\C/C=C\C/C=C\CCCC(=O)NCC(=O)O | – | -10.5

Row | Compound | Potency | max response [%]
21 | CCCCn1cc[n+](C)c1.[Cl][Fe-]([Cl])([Cl])[Cl] | – | 2.18
22 | CN1[C@@H]2CC[C@H]1CC(O)C2 (stereo not given in full) | – | 15.4
23 | CCN(CC)C(=O)N[C@@H]1C=C2c3cccc4[nH]cc(c34)C[C@@H]2N(C)C1 | – | -0.723
24 | O=C1C2(Cl)C3(Cl)C4(Cl)C(Cl)(Cl)C5(Cl)C3(Cl)C1(Cl)C5(Cl)C24Cl (stereo not given) | 13.6 µM (active) and 37.3 µM (active) | –
25 | c1ccc(Nc2ccc(Nc3ccccc3)cc2)cc1 | 19.4 µM (active) | –
26 | C=C(C)C(=O)[O][Sn]([CH2]CCC)([CH2]CCC)[CH2]CCC | 0.245 µM (active) | –
27 | [F][Sn]([c]1ccccc1)([c]1ccccc1)[c]1ccccc1 | 0.436 µM (active) | –
28 | O.O.O.O.O.O.O.O=S(=O)([O-])[O-].[Co+2] | – | 0.267
29 | COC(=O)c1ccccc1S(=O)(=O)NC(=O)Nc1nc(C)nc(OC)n1 | – | 0.753
30 | CCOP(=S)(OCC)Oc1cc(C)nc(N(CC)CC)n1 | – | 2.8
31 | Brc1ccc(Oc2ccc(Br)cc2Br)c(Br)c1 | 49 µM (active) | –
32 | CN1C(=O)[C@@H](NC(=O)c2cc3ccccc3[nH]2)N=C(c2ccccc2)c2ccccc21 | – | 20
33 | CC(C)NCC(O)c1ccccc1Cl (stereo not given) | – | 1.74
34 | N#CC(C#N)=NNc1cccc(Cl)c1 | 5.49 µM (active) | –
35 | COCCC#N | – | 7.47
36 | COP(=O)(OC)O/C(=C\Cl)c1cc(Cl)c(Cl)cc1Cl | – | 0.507
37 | CN(C)c1ccc(N)cc1 | 47.8 µM (active) | –
38 | Nc1nc(N)c(N)c(N)n1 | – | 10.2
39 | CCc1cccc(C)c1N(C(=O)CCl)[C@@H](C)COC | – | -25.5
40 | COP(=S)(OC)Oc1nc(Cl)c(Cl)cc1Cl | – | -0.946
